Several values for one entry are separate records, joined by “and”; a condition that tells them apart may be missing. Equal entries are not always repeated. Inconclusive results are not listed. Activity calls are given as the source filed them. Unless noted, cut-off not given; nearly all actives show AC50 up to about 26 µM.

The nature of test [1]: viability loss in pontine glioma line – cell-based, SU-DIPG-XVII, MIPE5.0, CellTiter-Glo, qHTS, dose response (AID 1347060).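 On AC50: cells exposed to compound for 48 hours before viability readout.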 As to conditions: CellTiter-Glo ATP luminescence. (In ATP-based viability assays light output follows the ATP content of the culture.)
Test [2] is described as follows: viability loss in pontine glioma line – cell-based, SU-DIPG-XIII, MIPE4.0, CellTiter-Glo, qHTS, dose response (AID 1347061; cut-off not given, nearly all actives have AC50 up to about 37 µM;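 further: cells exposed to compound for 48 hours before readout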). As to conditions: CellTiter-Glo ATP luminescence.
A short description of test [3]: viability loss in pontine glioma line – cell-based, JHH-DIPG-1, MIPE4.0, CellTiter-Glo, qHTS, dose response (AID 1347062; cut-off not given, nearly all actives have AC50 up to about 27 µM;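 on AC50: cells exposed to compound for two days before readout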). As to conditions: JHH-DIPG-1 viability, CellTiter-Glo ATP luminescence.
Test [4] in a line: viability loss in pontine glioma line – cell-based, SU-DIPG-IV, MIPE4.0, CellTiter-Glo, qHTS, dose response (AID 1347063; cut-off not given, nearly all actives have AC50 up to about 30 µM;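 further: compound exposure lasted 48 hours before the viability readout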). As to conditions: CellTiter-Glo ATP luminescence.
Test [5] in a line: viability loss in pontine glioma line – cell-based, SU-DIPG-XIII, MIPE5.0, CellTiter-Glo, qHTS, dose response (AID 1347064; cut-off not given, nearly all actives have AC50 up to about 23 µM;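 on AC50: cells exposed to compound for 48 hours before the viability read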). Conditions: CellTiter-Glo ATP luminescence.
Test [6] can be described thus: viability loss in pontine glioma line – cell-based, SU-DIPG-XXV, MIPE5.0, CellTiter-Glo, qHTS, dose response (AID 1347065).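 Further: cells exposed to compound for 48 hours before ATP readout.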 As to conditions: CellTiter-Glo ATP luminescence.
Test [7] can be described thus: growth inhibition of DIPG cells – cell-based, MIPE4.0 library, CellTiter-Glo luminescence, qHTS (AID 1347066; cut-off not given, nearly all actives have AC50 up to about 30 µM;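 further: cells exposed to compound for 48 hours before readout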). As to conditions: SU-DIPG-VI viability, CellTiter-Glo ATP luminescence.
A short description of test [8]: JHH-DIPG-1 glioma cell viability, MIPE5.0 library, CellTiter-Glo luminescence, qHTS (AID 1347067).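 Further: cells exposed to compound for 48 hours before readout.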 As to conditions: JHH-DIPG-1 glioma viability, CellTiter-Glo ATP luminescence.
Test [9] can be described thus: growth inhibition of DIPG cells – cell-based, MIPE5.0 library, qHTS (AID 1347068; cut-off not given, nearly all actives have IC50 up to about 30 µM;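 on IC50: cells exposed to compound for 48 hours before viability readout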). Conditions: SU-DIPG-XXV viability. A general note: Quantitative high-throughput screening tests each substance at several concentrations.
A short description of test [10]: viability loss with induced miR-34 in A549 – imaging, A549 dox-inducible miR-34, nuclei and caspase counts, primary screen (AID 1347080;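 active means compounds whose cell count with miR-34 switched on is under 0.7 times the count with it off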). As to conditions: A549 miR-34 inducible, Hoechst nuclei count, 48 h.
Test [11] is described as follows: compounds altering HSF1 focus formation in cells – imaging, Selleck Cancer Library (AID 1347162; in the data active means plate-normalised HSF1 focus index below about 0.46). Conditions: human cells, HSF1 nuclear foci imaging, at 10 µM; SSMD: measured here: HSF1 foci SSMD mean; cell count: measured here: cell number; plate-normalised HSF1 focus index: stronger effect = lower value.
A short description of test [12]: MELAS cybrid and Rieske KO viability enhancers – cell-based, MELAS cybrids, Rieske KO mouse fibroblasts, CellTiter-Glo, primary screen (AID 1508586;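 active means mean z-score across replicates of 1.96 or higher in either the MELAS or the Rieske mutant cell line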;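 further: z relative to plate mean and SD of compound and empty wells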). Conditions: low glucose.
Test [13] in a line: P. berghei load reduction in hepatocytes – cell-based, HepG2, luciferase luminescence, HepG2 viability, primary screen (AID 624349; in the data active means parasite load remaining mostly below about 12%, no sharp cut-off; inactive means mostly above about 10%;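 further: 100% = mean of DMSO negative control wells on the same plate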). Conditions: P. berghei liver stage in HepG2, luciferase luminescence, concentration not given here; parasite load remaining: stronger effect = lower value; viability: measured here: HepG2 viability without parasites.
Test [14] relates to Aerobactin synthetase IucA (Klebsiella pneumoniae, hypervirulent). The test is described as follows: biochemical IucA inhibition screen of LOPAC library by absorbance (AID 1346212; call rule not given here;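 further: 100% = no compound wells and 0% = no enzyme wells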). Conditions: IucA enzyme assay, absorbance (OD) readout; stronger effect = lower value;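 tested at 8 µM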.
Setting [15] is: stronger effect = lower value, cell number ratio, induced over uninduced.
Where [16] appears, read: measured here: relative caspase fold change +Dox/-Dox.
Setting [17] is: measured here: total cells with miR-34 induction, stronger effect = lower value.
[18] abbreviates: measured here: total cells without miR-34 induction.
Where [19] appears, read: MELAS cybrid survival, CellTiter-Glo 48 h, stronger effect = higher value.
Setting [20] is: Rieske KO mouse fibroblast survival, CellTiter-Glo 72 h.

Consider `O=C(Oc1ccc([N+](=O)[O-])cc1)N1CCC(C(O)(c2ccc3c(c2)OCO3)c2ccc3c(c2)OCO3)CC1`, for which the outcome in [1], in test [2], in test [3], in test [4], in [5] and in [6] was inactive. Further, the result in test [7], in test [8] and in test [9] was inactive. In addition, the fold change is 1.03 (inactive) and 0.881 (inactive) in test [10] (setting [15]); 1.13 and 1 in test [10] (setting [16]). In addition, the cell count in [10] (setting [17]) was 6030 and 8340; in test [10] (setting [18]), 5850 and 9460; in [11], 6730. The same compound had an SSMD in test [11] of 3.32. Moreover, the plate-normalised HSF1 focus index in test [11] is 1.2 (inactive). Also, the values for the z-score in test [12] (setting [19]) and in test [12] (setting [20]) were -0.115 (inactive) and -0.259, respectively.

As for `CC(C)(O)/C=C\C(=O)[C@](C)(O)[C@H]1[C@H](O)C[C@]2(C)[C@@H]3CC=C4[C@@H](C=C(O)C(=O)C4(C)C)[C@]3(C)C(=O)C[C@@]12C`, the AC50 (usually the midpoint of the concentration-response curve, whichever way the signal moves) in test [1] is 0.0661 µM (active); in test [2], 18.7 µM (active); in test [3], 0.105 µM (active); in test [4] it was 0.0296 µM (active); in [5], 0.0525 µM (active); in test [6], 0.0295 µM (active). Besides, the AC50 in [7] was 8.33 µM (active); in test [8] it was 0.0525 µM (active). Also, the IC50 – broadly, the concentration that inhibits the measured activity by half – in [9] is 0.148 µM (active).

For `CCN1CCN(C(=O)Cc2ccc(Nc3ncc(F)c(Nc4ccc(C(=O)Nc5ccccc5Cl)cc4)n3)cc2)CC1`, the AC50 in [1] was 1.86 µM (active); in [3], 10.5 µM (active); in test [4], 8.33 µM (active); in test [5], 6.61 µM (active); in test [6], 1.05 µM (active); in [7], 5.9 µM (active). Moreover, in [8], the AC50 is 3.72 µM (active). Moreover, the call in test [2] was inactive. In addition, the IC50 in [9] is 23.5 µM (active). Besides, the results for the fold change in [10] (setting [15]) and in test [10] (setting [16]) were 0.811 (inactive) and 0.731, respectively. Besides, the cell count in [10] (setting [17]) worked out at 705; in test [10] (setting [18]), 869. Also, the values for the z-score in test [12] (setting [19]) and in test [12] (setting [20]) were 2.83 (active) and -1.29, respectively.

As for `N=c1c2c(-c3ccccc3)c(-c3ccccc3)n(Cc3ccccc3)c2ncn1C1CCC(O)CC1` (centres undefined), the AC50 in test [1] was 18.6 µM (active); in test [4], 8.33 µM (active); in test [5] it was 16.6 µM (active); in test [6], 20.9 µM (active). In addition, the compound was called inactive in test [2]. The half-maximal inhibitory concentration (IC50) in test [9] was 18.6 µM (active).

Turning to `COC(=O)[C@]12CCC(C)(C)C[C@H]1[C@H]1C(=O)C=C3[C@@]4(C)C=C(C#N)C(=O)C(C)(C)[C@@H]4CC[C@@]3(C)[C@]1(C)CC2`, the AC50 in [1] is 3.72 µM (active); in test [2] it was 2.64 µM (active); in test [3], 0.59 µM (active); in test [4] it was 0.469 µM (active); in [5], 3.72 µM (active); in [6] it was 2.09 µM (active). The AC50 in test [7] was 0.743 µM (active); in [8], 0.833 µM (active). For the same compound, in test [9], the 50% inhibitory concentration (IC50) was 10.5 µM (active).

`COc1ccc2c(c1)/C(=C/c1cnc[nH]1)C(=O)N2`: in test [13], the parasite load remaining is 16.5% (inactive) and the viability (as a rule, a read-out of living cells in per cent, often relative to untreated cells) was found to be 98.5%. Further, the remaining activity – broadly, the signal under treatment as a percentage of the control signal – in [14] was 119% (inactive).

Turning to `C/C=C(\C)C(=O)N[C@@H](c1ccccc1)[C@@H](O)C(=O)O[C@H]1C[C@@]2(O)[C@@H](OC(=O)c3ccccc3)[C@@H]3[C@]4(OC(C)=O)CO[C@@H]4C[C@H](O)[C@@]3(C)C(=O)[C@H](OC(C)=O)C(=C1C)C2(C)C`, the half-maximal activity concentration (AC50) was 0.0132 µM (active) in test [1] and 0.0235 µM (active) in test [6]. For the same compound, the compound was classed as inactive in [2], in test [3], in [4] and in [7].

For `O=C1C=CC[C@@H]2[C@H]3CCCN4CCC[C@@H](CN12)[C@@H]34`, the result in test [1], in [2], in test [5], in test [6], in test [7] and in test [8] was inactive. The compound was classed as inactive in [9].

As to `COC12C(COC(N)=O)C3=C(C(=O)C(C)=C(N)C3=O)N1CC1C2N1C` (centres undefined), the AC50 in test [1] was 1.48 µM (active).

Source of the values: PubChem BioAssay.
